This is part of a sample that, as a whole, favours compounds with a hit. Of some 83,000 tested, about 20% had one in any assay.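 A percent growth of 40 corresponds to 60% growth inhibition; 0 means no net growth; -100 means all cells died. Active threshold: below 10.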 Values without a mark were called inactive. Calls of active or inactive are those of the source.

What all share (assay): NCI-60 one-dose screen, 48 h (100 = growth as untreated, 0 = no growth, -100 = all killed)
What all share (details): 10 µM unless noted

Test [1] concerns HCT-15 colon.
Test [2] concerns HT29 colon.
Test [3] has as its system SNB-75 CNS.
Test [4] deals with SNB-19 CNS.
The test system of test [5] is U251 CNS.
The test system of test [6] is PC-3 prostate.
Test [7] deals with SK-MEL-5 melanoma.
Test [8] deals with UACC-62 melanoma.
The test system of test [9] is SK-MEL-28 melanoma.
For test [10], the system named is SK-MEL-2 melanoma.
For test [11], the system named is EKVX NSCLC.
Test [12] concerns SN12C renal.
Test [13] concerns UO-31 renal.
Test [14] relates to TK-10 renal.
The subject of test [15] is ACHN renal.
Test [16] has as its system CAKI-1 renal.
The test system of test [17] is A498 renal.
Test [18] concerns CCRF-CEM leukemia.
In test [19] the test system is LOX IMVI melanoma.
Test [20] deals with MOLT-4 leukemia.

On to `COc1ccc2sc3c(NCCCNCCO)nc4ccccc4c3c(=O)c2c1`, for which the growth in [1] was 44%; in [2], -39.2% (active); in [3], 65.9%; in [4], 66.8%; in [5], 32.2%; in [6] it was 62.3%. Besides, the growth is 81.4% in [7]; 85% in [8]; 70.6% in [9]; 102% in test [10]; 67.2% in test [11]; 62% in test [12]. In addition, the growth in [13] is 46.4%; in [14] it was 75%; in test [15], 57.7%; in [16], 44%; in test [17] it was 38.1%; in [18] it was 2.35% (active).
As to `CSc1nc2ccc(C)cc2cc1/C=N/O`, the growth in test [1] was 86.7%; in [2], 93.1%; in [3] it was 59.2%; in [4], 95.7%; in test [5], 78.6%; in [6], 79%. For the same compound, the growth is 90% in test [7]; 77% in test [8]; 91.9% in [19]; 74.7% in test [10]; 67.8% in [11]; 91.9% in [12]. Besides, the growth in test [13] is 66.4%; in [14], 101%; in test [15], 82.8%; in test [16] it was 80.4%; in test [17] it was 85.2%; in [18], 105%. The growth in [20] is 83%.
With `NC1=NC(c2cccc(Br)c2)c2sc3ccc(Cl)cc3c2N1` (stereo not given), the growth in [1] is 103%; in test [2], 104%; in test [3], 75.6%; in [4] it was 97.3%; in [5], 103%; in [6], 88.7%. Moreover, the growth in [7] is 96.5%; in test [8], 84.5%; in test [19], 98.8%; in test [10], 108%; in test [11] it was 85.5%; in test [12], 93.5%. Further, the growth in test [13] is 62.8%; in test [14], 123%; in test [15], 92.9%; in test [16], 79.5%; in [17], 104%; in test [18] it was 121%. The growth in test [20] was 92.2%.
Consider `O=c1ccc(N=Nc2ccccc2)ccc1Cl`, for which the growth in test [1] is 2.07% (active); in test [2] it was 27.5%; in test [3], 74.5%; in test [4] it was 81.8%; in [5], 54.4%; in test [6], 56.2%. The growth in [7] was 55.5%; in test [8], 55.7%; in test [19], -77.1% (active); in test [10] it was 77.6%; in test [11], 65.9%; in test [12], 60%. Further, the growth in [13] is 77%; in [14], 111%; in [15], 75.9%; in test [16] it was 76.1%; in [17], 191%; in test [18] it was 31.3%. Besides, the growth in test [20] was -1.36% (active).
As for `COc1ccc(-c2nn(C(=O)c3cc(OC)c(OC)c(OC)c3)c3cc(N)ccc23)cc1`, the growth in test [1] is 4.67% (active); in test [2], 0.136% (active); in [3], 39.6%; in test [4], 34%; in test [5], 12.3%; in test [6] it was 25.8%. The growth is -15.8% (active) in test [7]; 42.5% in test [8]; 26.3% in test [19]; 55.8% in [10]; 30.8% in [11]; 22.9% in test [12]. The growth in [13] was 23.7%; in test [14], 60.8%; in test [15] it was 11.4%; in test [16] it was 46.2%; in test [17], -8.28% (active); in [18] it was 17%. Besides, the growth in test [20] is 13.7%.
For `COc1ccc(S(=O)(=O)n2c3ccccc3n3ncc(-c4nnc(C)o4)c23)cc1`, the growth in [1] is 20.3%; in test [2], 11.2%; in test [3] it was 14.1%; in test [4], 23%; in [5], 31.6%; in [6], 36.5%. Further, the growth in [7] is 21.3%; in test [8] it was 27.3%; in [19] it was 36.8%; in [10], 67%; in [11], 31.7%; in [12], 38.3%. The growth in [13] was 44.8%; in [14], 76.1%; in [15] it was 45.7%; in test [16], 32.1%; in [17], -8.11% (active); in test [18] it was 11.7%. In test [20], the growth was 24.1%.
For the compound `NCCCNc1nc2ccccc2c2c(=O)c3cc(F)cc(F)c3sc12`, the growth in [1] was 77%; in test [2], -49.7% (active); in test [3], 74.7%; in [4] it was 87.1%; in [5], -69.2% (active); in test [6] it was 73.8%. The growth in [7] is 92.3%; in test [8], 103%; in test [19], 60%; in [10], 111%; in [11], 96.8%; in test [12] it was 80.8%. Further, the growth in test [13] was -95% (active); in test [14], 87.1%; in test [15], -60.3% (active); in test [16], 61.1%; in test [17], 43.5%; in [20], 60.7%.
As to `Cc1cc2nc3cc(C)c(N)cc3[n+](-c3ccccc3)c2cc1N`, the growth is 111% in [1]; 85.3% in [2]; 52.1% in test [3]; 23.3% in [4]; 19.4% in test [5]; 42.5% in [6]. The growth was 20.7% in test [7]; 53.1% in test [8]; 80.7% in test [9]; 82.8% in test [10]; 47.3% in [11]; 13.9% in test [12]. For the same compound, the growth in test [13] is 84.2%; in test [14], 93.8%; in test [15], 89.1%; in test [16], 97.5%; in test [17], 85.7%; in test [18], 58.3%. Besides, the growth in test [20] is 52.8%.

(Values after PubChem BioAssay (NCI).)
